The results in this text go back to ChEMBL document CHEMBL1157539, “Thousands of chemical starting points for antimalarial lead identification” (Nature, 2010).

Holding throughout (format): functional
For experiment [1], the system named is Plasmodium falciparum. In words: GSK_TCMDC: Inhibition of Plasmodium falciparum 3D7 in whole red blood cells, using parasite LDH activity as an index of growth. Test compounds present at 2uM.
In experiment [2] the test system is Plasmodium falciparum. As to the kind of experiment: GSK_TCMDC: Inhibition of Plasmodium falciparum Dd2 in whole red blood cells, using parasite LDH activity as an index of growth. Test compounds present at 2uM.
The subject of the next experiment is HepG2. As to the kind of experiment: GSK_TCMDC: Percent inhibition of human HepG2 cell line. Test compounds present at 10uM.

Take `S=C(NCCCCCN1CCC(c2c[nH]c3ccccc23)CC1)Nc1cccc(I)c1`: the Inhibition was found to be 99% in the experiment with Plasmodium falciparum [1], 14% with Plasmodium falciparum [2] and 69% in the experiment with HepG2.
As to `Cc1[nH]c(C)c(-c2ccc(-c3cc(C(F)(F)F)cc(C(F)(F)F)c3)nc2)c(=O)c1Br`, the Inhibition in the experiment on Plasmodium falciparum [1] stood at 98%; with Plasmodium falciparum [2], 96%; in the experiment on HepG2, 18%.
Take `Cc1c(N)ccc2[nH]c(-c3ccc(N)cc3)nc12`: the Inhibition with Plasmodium falciparum [1] turned out to be 97%; with Plasmodium falciparum [2], 40%; with HepG2, 0%.
Consider `NC(=O)C1CCN(Cc2cccc(-c3ccc(-c4nc5cc(C(F)(F)F)ccc5[nH]4)cc3)c2)CC1.O=C(O)C(F)(F)F`, for which the results for the Inhibition in the experiment with Plasmodium falciparum [1], in the experiment on Plasmodium falciparum [2] and with HepG2 were 100%, 94% and 7%, respectively.
Turning to `CCn1c(SCC(=O)Nc2cc(C(F)(F)F)ccc2Cl)nc2ccccc2c1=O`, the Inhibition in the experiment on Plasmodium falciparum [1] came out at 93%; with Plasmodium falciparum [2], 95%; in the experiment on HepG2 it was 8%.
Turning to `CN1CCN(CC(=O)Nc2ccc(-c3ccc(-c4nc5ccccc5[nH]4)s3)cc2)CC1`, the figures for the Inhibition in the experiment with Plasmodium falciparum [1], in the experiment on Plasmodium falciparum [2] and with HepG2 were 100%, 49% and 12%, respectively.
For `O=C(/C=C/c1ccc(Cl)c(Cl)c1)NCCCCCN1CCC(NC(=S)Nc2cccc(Cl)c2)CC1`, the Inhibition in the experiment with Plasmodium falciparum [1] is reported as 99%; in the experiment with Plasmodium falciparum [2], 43%; in the experiment on HepG2, 24%.
For the compound `Cc1cc(N2CCCC2)nc(Nc2ccc(NC(=O)c3ccc4c(c3)OCO4)cc2)n1`, the Inhibition worked out at 100% in the experiment with Plasmodium falciparum [1], 67% in the experiment with Plasmodium falciparum [2] and 26% with HepG2.
For `Cn1nc(-c2cccc(CNCCc3cccs3)c2)c2cnc(NC3CCCC3)nc21`, the Inhibition with Plasmodium falciparum [1] was found to be 97%; in the experiment on Plasmodium falciparum [2], 0%; in the experiment with HepG2, 8%.
Consider `O=C(Cn1cnc2c(nnn2Cc2ccccc2F)c1=O)Nc1ccc2c(c1)OCCO2`, for which the Inhibition in the experiment on Plasmodium falciparum [1] was found to be 86%; in the experiment on Plasmodium falciparum [2], 1%; in the experiment with HepG2, 0%.
As to `COc1cccc(-c2cc(-c3ccc(NC(=O)c4ccccc4)cc3)c3c(N)ncnc3n2)c1`, the Inhibition in the experiment on Plasmodium falciparum [1] worked out at 99%; in the experiment on Plasmodium falciparum [2], 98%; with HepG2, 0%.
The corresponding values for `CCOC(=O)c1cccc(NC(=O)Nc2cccc(-c3ncc(OCCCN)c4c3nc(-c3nonc3N)n4CC)c2)c1.O=C(O)C(F)(F)F` are 100%, 98% and 16%.
As to `CCCCCOc1ccc(C(O)C(CCC(CN2CCCCCC2)C(O)c2ccc(OCCCCC)cc2)CN2CCCCCC2)cc1.Cl` (stereo unspecified), the values for the Inhibition in the experiment on Plasmodium falciparum [1], with Plasmodium falciparum [2] and in the experiment on HepG2 were 99%, 93% and 99%, respectively.
With `Cc1cc2nc(-c3ccc(/C=C/C(=O)NCCCc4ccccc4)cc3)[nH]c2cc1C`, the Inhibition is 96% with Plasmodium falciparum [1], 13% in the experiment on Plasmodium falciparum [2] and 15% in the experiment on HepG2.
With `Cc1noc(-c2ccc3c(c2)CCN(CCC2CCC(NC(=O)c4cc5ccccc5[nH]4)CC2)CC3)n1.Cl` (stereo unspecified), the values for the Inhibition in the experiment on Plasmodium falciparum [1], in the experiment on Plasmodium falciparum [2] and in the experiment on HepG2 were 99%, 41% and 21%, respectively.
Take `O=C(NCc1cccc(Br)c1)c1ccc(CNC2CCN(Cc3ccccc3)CC2)cc1.O=C(O)C(F)(F)F`: the figures for the Inhibition in the experiment with Plasmodium falciparum [1], in the experiment with Plasmodium falciparum [2] and in the experiment on HepG2 were 100%, 49% and 3%, respectively.
Turning to `O=C(/C=C/c1ccc(Cl)c(Cl)c1)NCCCCCN1CCC(NC(=O)NC2CCCC2)CC1`, the figures for the Inhibition in the experiment on Plasmodium falciparum [1], with Plasmodium falciparum [2] and with HepG2 were 99%, 31% and 21%, respectively.
As for `Cl.N#Cc1ccc2c(c1)CCN(CCC1CCC(NC(=O)/C=C/c3c[nH]c4c(Br)cccc34)CC1)CC2` (stereo unspecified), the figures for the Inhibition in the experiment on Plasmodium falciparum [1], in the experiment on Plasmodium falciparum [2] and in the experiment with HepG2 were 100%, 65% and 32%, respectively.
Regarding `Cc1cc(=NN=Cc2ccccn2)c2cc(F)ccc2[nH]1`, the results for the Inhibition in the experiment with Plasmodium falciparum [1], with Plasmodium falciparum [2] and in the experiment on HepG2 were 100%, 96% and 9%, respectively.
`Cc1ccc2nc(C)cc(N/N=C/c3ccc([N+](=O)[O-])o3)c2c1`: the Inhibition in the experiment on Plasmodium falciparum [1] was 100%; with Plasmodium falciparum [2] it was 99%; in the experiment with HepG2 it was 15%.
For the compound `N=C(N)c1ccc(Nc2nccc(Nc3nc(-c4ccccc4)cs3)n2)cc1.O=C(O)C(F)(F)F`, the Inhibition in the experiment with Plasmodium falciparum [1] is reported as 96%; with Plasmodium falciparum [2] it was 75%; with HepG2, 13%.
Consider `Cc1nnsc1C(=O)Nc1cccc(-c2ccc(-c3nc4cc(F)ccc4[nH]3)cc2)c1`, for which the results for the Inhibition with Plasmodium falciparum [1], with Plasmodium falciparum [2] and with HepG2 were 100%, 89% and 51%, respectively.
Take `O=C(O)C(F)(F)F.c1cc(CN2CCCCC2)cc(-c2cccc(-c3nc4ccccc4[nH]3)c2)c1`: the results for the Inhibition with Plasmodium falciparum [1], in the experiment on Plasmodium falciparum [2] and with HepG2 were 100%, 37% and 39%, respectively.
In the case of `CCC(C)CNC(=O)CN1CN(c2ccccc2)C2(CCN(C(=O)c3ccc(Br)cc3)CC2)C1=O` (stereo unspecified), the Inhibition with Plasmodium falciparum [1] is listed as 88%; in the experiment on Plasmodium falciparum [2], 88%; in the experiment with HepG2, 10%.
For `Cl.O=C(Nc1ccc(SC(F)(F)F)cc1)Nc1ccnc2ccccc12`, the Inhibition is recorded as 95% with Plasmodium falciparum [1], 42% with Plasmodium falciparum [2] and 26% in the experiment on HepG2.
As for `COc1cc(OC)cc(-c2nn(-c3ccc([N+](=O)[O-])cc3Cl)c(=S)n2Cc2ccco2)c1`, the Inhibition was 100% in the experiment on Plasmodium falciparum [1], 100% with Plasmodium falciparum [2] and 15% with HepG2.
`Br.CCCC1N=C(N)N=C(N)N1c1ccc(OC)cc1` (stereo unspecified): the Inhibition in the experiment on Plasmodium falciparum [1] is recorded as 96%; in the experiment on Plasmodium falciparum [2], 4%; in the experiment on HepG2, 0%.
Take `COc1ccc2nc3cc(Cl)ccc3c(NCCCO)c2c1`: the Inhibition in the experiment with Plasmodium falciparum [1] was found to be 100%; with Plasmodium falciparum [2], 100%; in the experiment with HepG2, 32%.
On to `COc1ccc2cc(-c3nc(-c4c(Cl)cccc4Cl)[nH]c3-c3ccnc(NCCCN4CCN(C)CC4)c3)ccc2c1.O=C(O)C(F)(F)F`, for which the Inhibition turned out to be 98% in the experiment with Plasmodium falciparum [1], 80% in the experiment with Plasmodium falciparum [2] and 10% with HepG2.
Regarding `Cc1cccc2nc(-c3cccc(-c4cccc(CN5CCCC5CN)c4)c3)[nH]c12.O=C(O)C(F)(F)F` (stereo unspecified), the figures for the Inhibition with Plasmodium falciparum [1], with Plasmodium falciparum [2] and in the experiment with HepG2 were 100%, 72% and 15%, respectively.
Take `COc1ccc(C(c2ccc(N(C)C)cc2)c2ccc(N(C)C)cc2)cc1`: the Inhibition with Plasmodium falciparum [1] stood at 100%; with Plasmodium falciparum [2], 99%; in the experiment with HepG2 it was 72%.
For the compound `CS(=O)(=O)CCNCc1nc(-c2ccc3c(Nc4ccc(Oc5ccccn5)cc4)ccnc3c2)cs1`, the Inhibition in the experiment with Plasmodium falciparum [1] is given as 100%; in the experiment with Plasmodium falciparum [2] it was 89%; with HepG2 it was 9%.
